Structures are written as SMILES. Screen size: about 310,000 compounds; about 2,600 (0.84%) were called active. The list comes from a sample in which actives are over-represented; it also holds similar structures and randomly drawn compounds. Values without a mark were called inactive.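 The calls were made as follows: active = fluorescence ratio B-score at or below minus 3 SD of library scores, with starting-brightness B-score within 2 SD (cut at about -4.2 in these data); inactive = the rest.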

The target of this assay is Inward rectifier potassium channel 2 (Mus musculus) (UniProt P35561). The experiment in a line: blocks the mouse Kir2.1 inward-rectifier potassium channel (AID 1672).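 Also: channel flux triggered by added potassium and thallium sulfate stimulus; B-score of peak minus minimum fluorescence over baseline after thallium stimulus; more negative B-score means stronger Kir2.1 block with less thallium influx.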 The note with it: HEK293-Kir2.1, FluxOR thallium flux fluorescence; at 10 µM; active compounds read low.
Chain of Inward rectifier potassium channel 2 (Mus musculus) (P35561 whole entry, looked up): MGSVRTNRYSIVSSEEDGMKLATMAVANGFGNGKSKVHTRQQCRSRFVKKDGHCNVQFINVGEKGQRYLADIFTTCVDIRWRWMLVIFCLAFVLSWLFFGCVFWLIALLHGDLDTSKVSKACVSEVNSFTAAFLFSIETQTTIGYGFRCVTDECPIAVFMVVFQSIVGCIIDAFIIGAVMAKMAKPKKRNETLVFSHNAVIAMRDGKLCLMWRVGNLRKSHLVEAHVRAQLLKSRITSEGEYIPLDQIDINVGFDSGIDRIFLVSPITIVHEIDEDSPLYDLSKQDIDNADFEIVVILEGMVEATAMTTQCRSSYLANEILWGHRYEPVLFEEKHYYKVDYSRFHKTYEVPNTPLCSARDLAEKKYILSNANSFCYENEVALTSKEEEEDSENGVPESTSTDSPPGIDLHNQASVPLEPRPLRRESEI
On to `Cc1cc(C)c(C)c(S(=O)(=O)Nc2cccnc2)c1C`, for which the B-score was -0.73.

With `COC(=O)[C@@]12CCCN1[C@H](c1ccc(-c3ccc(F)cc3)c(OC)c1)[C@H]1C(=O)N(C)C(=O)[C@H]12`, the B-score is -0.2.

As for `Cc1cc(NC(=O)C(C)SCC(=O)Nc2ccccc2N2CCCCC2)no1` (stereo not given), the B-score was -4.17.

On to `CC1=NCCN1S(=O)(=O)c1cccc([N+](=O)[O-])c1`, for which the B-score was 0.

For the compound `CC(C)NC(=S)N1CCN(C(c2ccccc2)c2ccccc2)CC1`, the B-score is 0.81.

`CCCc1cc(=O)[nH]c(SCC(=O)c2cc(C)n(CCC)c2C)n1`: the B-score is -6.83 (active).

In the case of `O=C(Nc1nc2ccc([N+](=O)[O-])cc2s1)c1ccc(S(=O)(=O)N2CCCc3ccccc32)cc1`, the B-score is 1.56.

As to `CCn1c(=O)cc(SCC(=O)NCCC2=CCCCC2)c2ccccc21`, the B-score was -8.59 (active).

Take `CCCCN(C(=O)c1ccc(S(=O)(=O)N2CCOCC2)cc1)C1CCS(=O)(=O)C1` (stereo not given): the B-score was -1.08.

Consider `COc1ccccc1CCNS(=O)(=O)c1cc2c3c(c1)C(C)C(=O)N3CCC2` (stereo not given), for which the B-score is -5.71 (active).

Regarding `CC1CN(S(=O)(=O)c2ccccc2)C(C)CN1S(=O)(=O)c1ccccc1` (stereo not given), the B-score is -1.27.

For `COc1ccc(N2CC(NS(=O)(=O)c3ccc4ccccc4c3)CC2=O)cc1` (stereo not given), the B-score was 0.13.

In the case of `O=C(COC(=O)c1cccs1)Nc1ccccc1Cl`, the B-score is -0.93.

In the case of `CCn1c(=N)n(CC(=O)c2cccc(OC)c2)c2ccccc21`, the B-score was -0.01.

As for `COc1ccc(C(CCNCc2ccccc2F)c2ccc(F)cc2)cc1` (stereo not given), the B-score is -9.19 (active).

For `CCOCCCNCc1cc(Br)ccc1OCC`, the B-score was -0.16.

`O=C(CNC(=O)C12CC3CC(CC(C3)C1)C2)OCC(=O)N1CCCCC1`: the B-score was 1.97.

As to `COc1cccc(CNCc2ccc3c(c2)OCO3)c1`, the B-score is 0.44.

As to `Cc1csc(NC(=O)c2ccc(C)s2)n1`, the B-score was 0.01.

As to `CCn1c2ccccc2c2cc(NC(=O)C/C(C)=N/NC(=O)c3ccccc3N)ccc21`, the B-score was 1.9.

Take `Cc1cc(C)c(C)c(S(=O)(=O)Nc2ccc(O)cc2)c1C`: the B-score is -9.99 (active).

In the case of `Cc1ccc(NC(=O)c2cnc(SCC(=O)NCC3CCCO3)n(C)c2=O)cc1` (stereo not given), the B-score is 0.42.

In the case of `Cc1ccc2nc(NC(=O)C3CSC4(C)CCC(=O)N34)sc2c1` (stereo not given), the B-score is -0.28.

On to `Cc1ccc(OCC(O)CN2CCN(CC(O)COc3ccc(C)cc3Cl)CC2)c(Cl)c1` (stereo not given), for which the B-score is 0.66.

`CN1CCN(CCCCOc2ccccc2-c2ccccc2)CC1`: the B-score was -6.95 (active).

On to `COc1ccccc1OCCNCC(O)COc1cccc2[nH]c3ccccc3c12` (stereo not given), for which the B-score is -4.77 (active).

With `C=CCNC(=O)COc1coc(CN2CCN(Cc3ccccc3)CC2)cc1=O`, the B-score was 0.45.

As to `COc1ccccc1NC(=O)Nc1nc(CC(=O)Nc2ccccc2F)cs1`, the B-score was -0.89.

Turning to `CC(=O)Nc1ccc(Nc2c3ccccc3nc3ccccc23)cc1`, the B-score is 0.07.

Take `COc1ccc(CN2CCN(Cc3ccc(OC)c(OC)c3OC)CC2)cc1`: the B-score was 0.47.

Turning to `O=C(Cc1cccc2ccccc12)NCCC1=CCCCC1`, the B-score is -1.35.

In the case of `CC(C)N(C(=O)c1ccc(-c2ccccc2F)cc1)C(C)C`, the B-score is -0.06.

For the compound `CCNC(=S)Nc1cccc(Cl)c1C`, the B-score was 0.45.

As for `CN(C)S(=O)(=O)c1ccc(N2CCCC2)c(C(=O)Nc2ccc(Br)cc2F)c1`, the B-score is -0.29.

For the compound `CCCc1nc(SCC(=O)Nc2ccc(S(=O)(=O)N(C)C)cc2)c2ccccc2n1`, the B-score was 0.71.

`CCN(CC(=O)Nc1cc(Cl)ccc1C)C(=O)CN1C(=O)NC2(CCCC2)C1=O`: the B-score is -1.31.

`CC1(C)NC(=O)N(CCOc2cccc(Oc3ccccc3)c2)C1=O`: the B-score was -4.68 (active).

`COc1ccccc1CN1CCN(C(c2ccccc2)c2ccccc2)CC1`: the B-score is -0.07.

As for `Cc1ccc(S(=O)(=O)NCCC(=O)NC2CCN(Cc3ccccc3)CC2)cc1`, the B-score was -1.38.

In the case of `CN1c2ccc([N+](=O)[O-])cc2C(C)(C)C12C=Cc1cc(C(=O)O)ccc1O2` (stereo not given), the B-score was 0.63.

With `COc1ccc(NC(=O)CSc2nnc(-c3cccs3)n2Cc2ccco2)cc1OC`, the B-score was 0.49.

With `CC(C)Sc1nnc([C@H](Cc2ccccc2)NC(=O)OC(C)(C)C)o1`, the B-score is -0.51.

Regarding `Cc1csc(NC(=O)CSc2nc(=O)n(CCCN(C)C)c3c2CCC3)n1`, the B-score is 1.14.

On to `O=C1c2ccccc2C(=O)c2c1cccc2N1CCN(C/C=C/c2ccccc2)CC1`, for which the B-score is 1.06.

Regarding `CCN1CCN(CCNC(=O)c2ccc3c(c2)NC(=O)/C(=C\c2ccc(OC)c(OC)c2)S3)CC1`, the B-score is -0.6.

Turning to `COc1ccc(-c2c(C#Cc3ccccc3)c3ccccc3n2C)cc1`, the B-score is 0.01.

In the case of `CCn1c2ccccc2c2cc(NC(=O)COC(=O)c3ccccc3Br)ccc21`, the B-score is 1.33.

As to `COc1ccc2c(c1)C(C)=CC(C)(C)N2C(=O)CNCc1ccc2c(c1)OCO2`, the B-score was -6.62 (active).

On to `COc1ccc(CCNC(=O)C(=O)NCC2CCCN2S(=O)(=O)c2cccs2)cc1OC` (stereo not given), for which the B-score was -0.91.

`CC1(C)C=Cc2c(ccc3c2OC[C@@H](c2ccc(O)cc2O)C3)O1`: the B-score was 0.26.

Consider `C/C=C(/C)C(=O)OC1Cc2c(ccc3ccc(=O)oc23)OC1(C)C` (stereo not given), for which the B-score was -6.49 (active).

Take `CC(C)c1ccc(N2CCN(C(=O)c3ccccc3NC(=O)/C=C(\C(=O)O)c3ccccc3)CC2)cc1`: the B-score is -8.79 (active).

For the compound `Cc1ccc(C(=O)C(C)OC(=O)Cc2n[nH]c(=O)c3ccccc23)cc1C` (stereo not given), the B-score was -0.94.

`CC(Oc1ccc(Br)cc1)C(=O)NCC(c1ccco1)N1CCCCC1` (stereo not given): the B-score was -1.52.

Regarding `Cc1ccc(NC(=O)COc2coc(CN3CCc4ccccc4C3)cc2=O)cc1Cl`, the B-score was -0.37.

Consider `CN(Cc1ccccc1F)C(=O)C(Cc1ccccc1)NC(=O)c1ccccc1` (stereo not given), for which the B-score was -1.09.

In the case of `CCCC(O)(c1ccc(OC)cc1)C(CN(C)C)c1ccccc1` (stereo not given), the B-score was -2.85.

As for `Cc1nc2ccc(C(=O)N(C)CC3CCCN(CCc4ccc(Cl)cc4)C3)cc2[nH]1` (stereo not given), the B-score is -1.32.

`Cc1ccccc1NC(=O)NCC1CCN(Cc2cccc(Cl)c2)CC1`: the B-score is -0.23.

In the case of `CC(=O)Nc1cccc(C(=O)OCC(=O)Nc2nnc(-c3ccccc3)o2)c1`, the B-score was -2.17.

Values taken from PubChem BioAssay AID1672 (Johns Hopkins Ion Channel Center, 2009).
